# Measurements as given in the supplement of paper PMC13380429.
# System: Vero E6 infected with SARS-CoV-2
# Experiment: morphology score (similarity to uninfected cells); higher = more like uninfected cells
# Settings: 24 h
row,SMILES,morphology score
1,Cn1c(N2CCCCS2(=O)=O)nc(C(=O)NCc2ccc(F)cc2)c(O)c1=O (10 µM),0.046
2,COc1c(N2C[C@@H]3CCCN[C@@H]3C2)c(F)cc2c(=O)c(C(=O)O)cn(C3CC3)c12 [moxifloxacin] (10 µM),0.0295
3,C[S+]([O-])c1ccc(-c2nc(-c3ccc(F)cc3)c(-c3ccncc3)[nH]2)cc1 (centres undefined) (10 µM),0.0867
4,CC1=C(/C=C/C(C)=C/C=C/C(C)=C/C(=O)Nc2ccc(O)cc2)C(C)(C)CCC1 [fenretinide] (10 µM),-0.442
5,COc1cc(N)c(Cl)cc1C(=O)CCC1CCN(CCNS(C)(=O)=O)CC1 (10 µM),0.0872
6,COc1cc(N2CCC(N3CCN(C)CC3)CC2)ccc1Nc1ncnc(Nc2ccccc2S(=O)(=O)C(C)C)n1 (0.833333 µM),-0.0307
7,O/N=C/c1ccc(-c2ccc(O)c(F)c2)c(Cl)c1O (10 µM),0.342
8,c1ccc2c(c1)OC[C@H](CNCCCOc1ccc3c(c1)OCO3)O2 [osemozotan] (10 µM),0.0986
9,COc1c(N2CCNC(C)C2)c(F)cc2c(=O)c(C(=O)O)cn(C3CC3)c12 (centres undefined) [gatifloxacin] (10 µM),0.0682
10,O=c1[nH]c(=O)n([C@H]2C[C@H](O)[C@@H](CO)O2)cc1C(F)(F)F [trifluridine] (0.833333 µM),0.175
11,Cn1cc(C(=O)C(=O)N[C@H]2CN3CCC2CC3)c2ccccc21 (10 µM),0.181
12,CC(C)(C)NCC(O)c1cc(Cl)c(N)c(C(F)(F)F)c1 (centres undefined) [mabuterol] (10 µM),-0.0501
13,O=C(Nc1ccc(OC(F)(F)F)cc1)c1sccc1NCc1ccnc2ccccc12 (10 µM),0.0678
14,N[C@@H](Cc1c[nH]c2ccccc12)C(=O)O [tryptophan] (10 µM),-0.124
15,Nc1nonc1/C(=N/O)Nc1ccc(F)c(Cl)c1 (10 µM),0.043
16,c1ccc(C2CC2)c(OCC2=NCCN2)c1 [cirazoline] (10 µM),0.0206
17,CC(=O)Nc1ccc(O)cc1 [paracetamol] (10 µM),-0.0685
18,Cc1ccc(C(=O)Nc2ccc(CN3CCN(C)CC3)c(C(F)(F)F)c2)cc1C#Cc1cnc2[nH]ncc2c1 (10 µM),0.453
19,Cc1cc(Nc2ncc(Cl)c(Nc3ccccc3S(=O)(=O)C(C)C)n2)c(OC(C)C)cc1C1CCNCC1 [ceritinib] (0.833333 µM),0.182
20,CNC(=O)[C@H](Cc1c[nH]c2ccccc12)NC(=O)[C@@H](CC(=O)NO)CC(C)C [ilomastat] (10 µM),-0.0294
21,Cc1cn2c(N)c(Cl)cc(C(=O)NCC3CCN(CC(C)C)CC3)c2n1 (10 µM),0.221
22,CO[C@H]1/C=C/O[C@@]2(C)Oc3c(C)c(O)c4c(O)c(c5c(nc6cc(C)ccn65)c4c3C2=O)NC(=O)/C(C)=C\C=C\[C@H](C)[C@H](O)[C@@H](C)[C@@H](O)[C@@H](C)[C@H](OC(C)=O)[C@@H]1C [rifaximin] (10 µM),0.0779
23,OC[C@H]1O[C@H]([S-])[C@H](O)[C@@H](O)[C@@H]1O.[Au+] [aurothioglucose] (10 µM),-0.0654
24,NC(=O)NCCC[C@H](N)C(=O)O [L-citrulline] (10 µM),0.035
25,CNC(=N)NC(=O)Nc1c(C)cccc1C [lidamidine] (10 µM),-0.327
26,CSCC[C@H](NC(=O)[C@H](Cc1ccccc1)NC(=O)CNC(=O)CNC(=O)[C@@H](N)Cc1ccc(O)cc1)C(=O)O [metenkephalin] (10 µM),0.247
27,CNCCCCOc1ccccc1Cc1ccccc1 [bifemelane] (10 µM),0.517
28,COc1ccc(CCN(C)CCc2ccc(OC)c(OC)c2)cc1OC (10 µM),0.0297
29,Cc1ccc(S(=O)(=O)n2c(N)nc3ccccc32)cc1 (10 µM),-0.0202

# System: Vero E6 infected with SARS-CoV-2
# Experiment: SARS-CoV-2 infection rate relative to infected DMSO; higher = more infection, active = 60 or less
# Settings: 24 h
row,SMILES,SARS-CoV-2 infection rate
1,N#Cc1ccc2[nH]cc(CCCCN3CCN(c4ccc5oc(C(N)=O)cc5c4)CC3)c2c1 [vilazodone] (0.833333 µM),102% (inactive)
2,CN(C)CCCN1c2ccccc2CCc2ccccc21 [imipramine] (10 µM),92.5% (inactive)
3,CCC(c1ccccc1)c1c(O)c2ccccc2oc1=O (centres undefined) [phenprocoumon] (10 µM),102% (inactive)
4,C=C[C@@H]1C[C@]1(NC(=O)[C@@H]1C[C@@H](Oc2ncc(OC)c3ccc(Cl)cc23)CN1C(=O)[C@@H](NC(=O)OC(C)(C)C)C(C)(C)C)C(=O)NS(=O)(=O)C1CC1 [asunaprevir] (10 µM),85% (inactive)
5,Cc1cnc(C(=O)N[C@H]2CCCCC/C=C\[C@@H]3C[C@@]3(C(=O)NS(=O)(=O)C3CC3)NC(=O)[C@@H]3C[C@@H](Oc4nc5ccccc5c5ccccc45)CN3C2=O)cn1 [paritaprevir] (10 µM),98% (inactive)
6,c1ccc2c(c1)[I+]c1ccccc1-2 [diphenyleneiodonium] (0.833333 µM),108% (inactive)
7,CCC(C/C=C/c1ccccc1)(c1ccccc1)N(C)CC1CC1 (centres undefined) [igmesine] (10 µM),97.5% (inactive)
8,Cn1c(CNc2ccc(C(=N)N)cc2)nc2cc(C(=O)N(CCC(=O)O)c3ccccn3)ccc21 [dabigatran] (10 µM),96% (inactive)
9,Cn1c(-c2ccccc2)nnc1S(C)(=O)=O (10 µM),86.5% (inactive)
10,C#Cc1cccc2c1c(C(=O)c1ccc(Cn3c(C)nc4cnccc43)c(F)c1)cn2C(=O)N(C)C (10 µM),106% (inactive)
11,Cc1cc(O)c(C(C)C)cc1Cl [chlorothymol] (10 µM),104% (inactive)
12,Cn1c(N2CCCCS2(=O)=O)nc(C(=O)NCc2ccc(F)cc2)c(O)c1=O (10 µM),104% (inactive)
13,COc1c(N2C[C@@H]3CCCN[C@@H]3C2)c(F)cc2c(=O)c(C(=O)O)cn(C3CC3)c12 [moxifloxacin] (10 µM),106% (inactive)
14,C[S+]([O-])c1ccc(-c2nc(-c3ccc(F)cc3)c(-c3ccncc3)[nH]2)cc1 (centres undefined) (10 µM),95% (inactive)
15,CC1=C(/C=C/C(C)=C/C=C/C(C)=C/C(=O)Nc2ccc(O)cc2)C(C)(C)CCC1 [fenretinide] (10 µM),116% (inactive)
16,COc1cc(N)c(Cl)cc1C(=O)CCC1CCN(CCNS(C)(=O)=O)CC1 (10 µM),97.5% (inactive)
17,COc1cc(N2CCC(N3CCN(C)CC3)CC2)ccc1Nc1ncnc(Nc2ccccc2S(=O)(=O)C(C)C)n1 (0.833333 µM),71% (inactive)
18,O/N=C/c1ccc(-c2ccc(O)c(F)c2)c(Cl)c1O (10 µM),76.5% (inactive)
19,c1ccc2c(c1)OC[C@H](CNCCCOc1ccc3c(c1)OCO3)O2 [osemozotan] (10 µM),106% (inactive)
20,COc1c(N2CCNC(C)C2)c(F)cc2c(=O)c(C(=O)O)cn(C3CC3)c12 (centres undefined) [gatifloxacin] (10 µM),104% (inactive)

row,SMILES,SARS-CoV-2 infection rate
1,O=c1[nH]c(=O)n([C@H]2C[C@H](O)[C@@H](CO)O2)cc1C(F)(F)F [trifluridine] (0.833333 µM),101% (inactive)
2,Cn1cc(C(=O)C(=O)N[C@H]2CN3CCC2CC3)c2ccccc21 (10 µM),97.5% (inactive)
3,CC(C)(C)NCC(O)c1cc(Cl)c(N)c(C(F)(F)F)c1 (centres undefined) [mabuterol] (10 µM),107% (inactive)
4,O=C(Nc1ccc(OC(F)(F)F)cc1)c1sccc1NCc1ccnc2ccccc12 (10 µM),90% (inactive)
5,N[C@@H](Cc1c[nH]c2ccccc12)C(=O)O [tryptophan] (10 µM),100% (inactive)
6,Nc1nonc1/C(=N/O)Nc1ccc(F)c(Cl)c1 (10 µM),112% (inactive)
7,c1ccc(C2CC2)c(OCC2=NCCN2)c1 [cirazoline] (10 µM),102% (inactive)
8,CC(=O)Nc1ccc(O)cc1 [paracetamol] (10 µM),103% (inactive)
9,Cc1ccc(C(=O)Nc2ccc(CN3CCN(C)CC3)c(C(F)(F)F)c2)cc1C#Cc1cnc2[nH]ncc2c1 (10 µM),98% (inactive)
10,Cc1cc(Nc2ncc(Cl)c(Nc3ccccc3S(=O)(=O)C(C)C)n2)c(OC(C)C)cc1C1CCNCC1 [ceritinib] (0.833333 µM),104% (inactive)
11,CNC(=O)[C@H](Cc1c[nH]c2ccccc12)NC(=O)[C@@H](CC(=O)NO)CC(C)C [ilomastat] (10 µM),114% (inactive)
12,Cc1cn2c(N)c(Cl)cc(C(=O)NCC3CCN(CC(C)C)CC3)c2n1 (10 µM),103% (inactive)
13,CO[C@H]1/C=C/O[C@@]2(C)Oc3c(C)c(O)c4c(O)c(c5c(nc6cc(C)ccn65)c4c3C2=O)NC(=O)/C(C)=C\C=C\[C@H](C)[C@H](O)[C@@H](C)[C@@H](O)[C@@H](C)[C@H](OC(C)=O)[C@@H]1C [rifaximin] (10 µM),108% (inactive)
14,OC[C@H]1O[C@H]([S-])[C@H](O)[C@@H](O)[C@@H]1O.[Au+] [aurothioglucose] (10 µM),110% (inactive)
15,NC(=O)NCCC[C@H](N)C(=O)O [L-citrulline] (10 µM),112% (inactive)
16,CNC(=N)NC(=O)Nc1c(C)cccc1C [lidamidine] (10 µM),118% (inactive)
17,CSCC[C@H](NC(=O)[C@H](Cc1ccccc1)NC(=O)CNC(=O)CNC(=O)[C@@H](N)Cc1ccc(O)cc1)C(=O)O [metenkephalin] (10 µM),91% (inactive)
18,CNCCCCOc1ccccc1Cc1ccccc1 [bifemelane] (10 µM),65% (inactive)
19,COc1ccc(CCN(C)CCc2ccc(OC)c(OC)c2)cc1OC (10 µM),103% (inactive)
20,Cc1ccc(S(=O)(=O)n2c(N)nc3ccccc32)cc1 (10 µM),108% (inactive)
